Only some compounds are listed: those with a hit (about 28% of all), similar ones and a draw of the others.
CYP2C9 act: CYP2C9 (human) activation. P11712. recombinant CYP2C9, luciferin-H conversion, luminescence; hits give high values; factor 1 = untreated enzyme, 0 = blocked. activation factor at 5 µM. hit rate 1.4% among 96,000. AID 1024;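 active = activation factor of 2 or more for CYP2C9 at a 5 µM dose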;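 also: 0 = sulfaphenazole-blocked wells and 1 = vehicle-only wells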
CYP2C9 inh: human CYP2C9 inhibition; inhibition, % at 5 µM; AID 777; CYP2C9 Supersomes, luciferin-H conversion, luminescence; hit rate 20% among 96,000; P11712;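 active = blocking of liver enzyme CYP2C9 beyond about 50% at 5 µM, limit read from the data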
PTK2B oligo ant: antagonists of human Pyk2 oligomerization. Q14289. Q293 cells, Pyk2 FERM NanoBiT luminescence; hits give low values. z-score (the deposit names both 25 µM and 10 µM). hit rate 0.83% among 99,000. AID 1347419;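 active = Z-score of -3 or lower, scaled per plate to the spread of control and sample wells; inactive = z-score above -3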;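 also: negative z-score means lost luminescence so less FERM oligomerization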
Target sequence (Q14289 whole entry, looked up): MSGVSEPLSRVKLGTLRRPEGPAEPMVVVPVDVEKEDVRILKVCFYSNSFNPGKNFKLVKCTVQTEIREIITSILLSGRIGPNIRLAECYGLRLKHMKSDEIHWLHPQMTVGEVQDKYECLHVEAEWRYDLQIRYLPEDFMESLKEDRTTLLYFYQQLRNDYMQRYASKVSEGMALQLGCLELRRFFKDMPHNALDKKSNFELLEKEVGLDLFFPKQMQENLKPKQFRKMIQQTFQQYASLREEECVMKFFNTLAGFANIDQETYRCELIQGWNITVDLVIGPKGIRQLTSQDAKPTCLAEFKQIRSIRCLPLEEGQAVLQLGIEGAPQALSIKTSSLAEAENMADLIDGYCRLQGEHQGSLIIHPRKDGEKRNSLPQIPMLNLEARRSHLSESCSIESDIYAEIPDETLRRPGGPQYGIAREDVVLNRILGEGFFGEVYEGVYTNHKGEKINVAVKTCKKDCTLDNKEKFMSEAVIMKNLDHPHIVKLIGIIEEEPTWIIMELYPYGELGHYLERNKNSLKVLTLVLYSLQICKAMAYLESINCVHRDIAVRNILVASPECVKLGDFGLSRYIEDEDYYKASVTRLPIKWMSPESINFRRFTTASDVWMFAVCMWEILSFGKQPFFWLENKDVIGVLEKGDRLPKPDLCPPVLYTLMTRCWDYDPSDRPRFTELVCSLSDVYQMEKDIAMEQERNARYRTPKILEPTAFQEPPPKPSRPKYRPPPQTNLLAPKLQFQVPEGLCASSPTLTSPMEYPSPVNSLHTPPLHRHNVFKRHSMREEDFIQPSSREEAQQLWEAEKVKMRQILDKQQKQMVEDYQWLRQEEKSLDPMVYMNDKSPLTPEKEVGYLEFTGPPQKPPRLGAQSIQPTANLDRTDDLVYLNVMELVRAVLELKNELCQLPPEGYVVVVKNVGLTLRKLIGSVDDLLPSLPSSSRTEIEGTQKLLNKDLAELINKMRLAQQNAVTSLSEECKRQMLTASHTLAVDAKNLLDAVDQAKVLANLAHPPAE
CYP2C19 inh: blocks human cytochrome P450 2C19; P33261; CYP2C19 Supersomes, luciferin-H EGE luminescence, 30 min; inhibition, % at 5 µM; hit rate 21% among 96,000;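 active = CYP2C19 inhibition above a set limit at 5 µM in the primary screen, cut at about 50% in these data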;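 also: plate controls were negative control wells for no effect and 2.5 mM tranylcypromine positive control for full effect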
CYP2C19 act: cytochrome P450 2C19 (human) activation | activation factor at 5 µM | 96,000 tested, under 10 active | P33261 | recombinant CYP2C19, luciferin-H EGE luminescence; hits give high values; 0 = fully inhibited enzyme, 1 = untreated enzyme;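 active = activation factor of at least 2 at 5 µM in the primary screen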;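 also: 0 = wells with 2.5 mM tranylcypromine and 1 = vehicle-only wells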
An asterisk follows results filed as active; · = not tested or not shown.

SMILES	CYP2C9 act	CYP2C9 inh	PTK2B oligo ant	CYP2C19 inh	CYP2C19 act
Cc1cccc(NC(=O)c2sc(C)nc2C)c1	·	·	-0.28	·	·
O=C(CNC(=O)c1ccco1)OCc1cccc(Cl)c1	0.9	7	0.19	43	0.6
Cc1nnc(NC(=O)CSc2nc(C(C)C)nc3ccccc23)s1	0.3	66*	0.44	8	0.9
CCOC(=O)Cc1cc(=O)n2[nH]c(C)c(-c3ccc(Cl)cc3)c2n1	0.5	50*	-1	4	1
O=C(c1ccccc1)C1C(=O)c2ccccc2C1=O	0.8	20	1.3	0	1
COC(=O)c1[nH]c2cccc(OC)c2c1NC(=O)CCN1CCC(C)CC1	1	-4	0.34	-1	1
O=S(=O)(Nc1ccc(S(=O)(=O)N2CCCCC2)cc1)c1ccc(Br)s1	0	96*	-1.4	18	0.8
Cc1c(C(=O)N2CCOCC2)sc(NC(=O)c2ccc3c(c2)OCO3)c1C#N	0.9	11	2.5	-8	1.1
O=C(c1cccc(F)c1)N1CCC(N2CCOCC2)CC1	0.9	11	1.3	56*	0.4
CCc1nnc(NC(=O)CSc2ncc(-c3ccccc3)n2CC)s1	0.3	72*	-0.14	76*	0.2
CCC(C)Nc1nc2c(c(=O)[nH]c(=O)n2C)n1CCC(C)C (stereo not drawn)	·	·	1.2	·	·
C/C(NCCCn1ccnc1)=C(\C#N)C(N)=O	1	-2	-0.17	10	0.9
Cc1ccc(-n2nnnc2SCC(=O)Nc2nc(-c3ccc(F)cc3)cs2)cc1C	0.5	52*	1	30	0.7
CS(=O)(=O)c1ccc2nc(NC(=O)C3COc4ccccc4O3)sc2c1 (stereo not drawn)	0.2	76*	0.58	-1	1
CN(C)S(=O)(=O)c1ccc(C(=O)OCCCN=C2NS(=O)(=O)c3ccccc32)cc1	0.5	47	·	16	0.8
Cc1ccc(C)c(/C=N/NC(=S)NCCc2ccccc2)c1	0.9	9	0.32	0	1
C=C(C)CN(CC)c1nc(N)c2c(N)nc3c(c2c1C#N)CC(=O)N3C12CC3CC(CC(C3)C1)C2	0.1	92*	-1.2	42	0.6
N#Cc1c(NC(=O)CSc2ncnc3sccc23)oc(-c2ccco2)c1-c1ccco1	0.2	84*	0.12	26	0.7
COc1cccc2cc(C(=O)N3CCN(C45CC6CC(CC(C6)C4)C5)CC3)c(=O)oc12	0.4	56*	0.61	14	0.9
CC(C)(C)NC(=O)c1cccc(NC(=O)c2cccc(O)c2)c1	0.8	17	-0.55	-7	1.1
Cc1ccc(N=C2N=C(N)c3ccccc32)c(C)c1	0.4	58*	-0.66	5	1
Cn1c(/C(C#N)=C(\O)c2ccc(S(=O)(=O)N3CCCCC3)cc2)nc2ccccc21	0.6	45	-0.95	8	0.9
CC(=O)c1ccc2cccc3c2c1N=CN3C	1.3	-34	-0.2	12	0.9
COc1cccc(NC(=O)Cn2c(=O)n(CC3CCCO3)c(=O)c3ccccc32)c1 (stereo not drawn)	0.6	41	-2.4	63*	0.4
CC(=O)N(CCc1ccccc1C)Cc1cc2cc3c(cc2[nH]c1=O)OCO3	0.5	54*	0.76	75*	0.3
SMILES	CYP2C9 act	CYP2C9 inh	PTK2B oligo ant	CYP2C19 inh	CYP2C19 act
O=C(Nc1nc(-c2ccc(Cl)s2)cs1)c1ccncc1	0.7	29	0.16	51*	0.5
COc1ccc(C2CC(=O)C3=C(C2)NC(C)=C(C#N)C3c2ccc(N(C)C)cc2)cc1 (stereo not drawn)	0.1	87*	-1.7	64*	0.4
CCOC(=O)C1CCN(c2nc3cc(OC)ccc3cc2C#N)CC1	0	96*	-0.17	96*	0
Cc1cc([N+](=O)[O-])nn1CC(=O)NCc1ccco1	·	·	0.72	·	·
COC(=O)Nc1ccc(S(=O)(=O)Nc2ccccc2F)cc1	0.8	24	-0.18	50*	0.5
Cc1cccc(N2C(=O)CSC2c2cccnc2)c1 (stereo not drawn)	1	4	-1.3	26	0.7
Cc1ccc(C(=O)c2cc3ccccc3o2)cc1	0.6	36	0.04	42	0.6
Fc1ccc(Br)cc1C1C=C(c2ccc(Br)s2)Nc2ncnn21 (stereo not drawn)	0.5	46	1.6	96*	0
CC1Cc2ccccc2N1C(=O)CSc1nnc2c(n1)[nH]c1ccccc12 (stereo not drawn)	0.5	46	0.27	55*	0.4
Cc1cccc(C)c1NC(=O)CSc1nnc(-c2ccoc2C)n1C	1	-1	-0.84	32	0.7
Cc1nc(CC(=O)N2CCN(c3cccc(C)c3C)CC2)cs1	1.3	-30	0.28	84*	0.2
CC(C)c1ccc(NC(=O)N2CCC(c3nc4ccccc4o3)CC2)cc1	0.7	27	-0.54	13	0.9
Cc1nn(-c2ccccc2)c(Cl)c1C1C(C#N)=C(N)OC2=C1C(=O)CCC2 (stereo not drawn)	0.2	76*	-0.52	91*	0.1
CCn1c(SCC(=O)Nc2nnc(C)s2)nc2c(c1=O)SC(C)C2 (stereo not drawn)	0.4	62*	·	-7	1.1
Cc1ccc2c(c1)N(CCC(=O)NCC1COc3ccccc3O1)C(=O)CO2 (stereo not drawn)	0.6	35	-0.02	76*	0.2
COc1ccc(NC(=O)CN(c2cc(C)cc(C)c2)S(=O)(=O)c2c(C)n[nH]c2C)cc1	0.3	69*	·	14	0.9
CCCC(C)NC(=O)c1nc(-c2ccccc2)n(-c2ccccc2)n1 (stereo not drawn)	0.1	86*	-1.9	33	0.7
O=C(CN1CCN(Cc2ccccc2F)C1=O)NCc1ccco1	1	0	-0.29	0	1
Cc1cc2cc(CN(C(=O)C3CC3)C3CCCC3)c3nnnn3c2cc1C	0.3	72*	-1.4	96*	0
COCCn1nnnc1CN(CCc1ccccc1)Cc1cc2ccc(C)cc2[nH]c1=O	0.7	31	-0.05	46	0.5
O=C(COC(=O)c1cc(-c2ccco2)nc2ccccc12)NCc1ccccc1	0.4	61*	-0.24	33	0.7
CCSc1nnc(NC(=O)c2cccs2)s1	0.7	29	-0.24	8	0.9
COc1ccc(-c2c(C)n([O-])c3c([n+]2=O)CCC3)cc1OC	1.2	-20	0.75	-12	1.1
O=C1CC(c2ccc3c(c2)OCO3)C2=C(CCCC2=O)N1 (stereo not drawn)	0.5	52*	-0.26	14	0.9
CCN(CC)c1nc(C)c(C(C)=O)cc1C#N	0.8	17	0.03	54*	0.5
COc1cccc(NS(=O)(=O)c2ccc(NC(C)=O)cc2)c1	0.8	22	-0.39	60*	0.4

Screens as filed in PubChem.
